In PubChem BioAssay AID1376 (SRMLSC, 2008) one finds inhibition data, which are given here for 93 compounds.

About 530 (0.24%) of roughly 220,000 compounds were called active. No stated cut-off is given here; in the data, active means inhibition above about 13%; inconclusive means no clear call, values can overlap the other calls; inactive means below that. The entries come from a sample that favours actives as a whole. Measured potencies and affinities stand elsewhere.

Chain of Bifunctional protein GlmU (Mycobacterium tuberculosis (strain ATCC 25618 / H37Rv)) (P9WMN3 whole entry, looked up): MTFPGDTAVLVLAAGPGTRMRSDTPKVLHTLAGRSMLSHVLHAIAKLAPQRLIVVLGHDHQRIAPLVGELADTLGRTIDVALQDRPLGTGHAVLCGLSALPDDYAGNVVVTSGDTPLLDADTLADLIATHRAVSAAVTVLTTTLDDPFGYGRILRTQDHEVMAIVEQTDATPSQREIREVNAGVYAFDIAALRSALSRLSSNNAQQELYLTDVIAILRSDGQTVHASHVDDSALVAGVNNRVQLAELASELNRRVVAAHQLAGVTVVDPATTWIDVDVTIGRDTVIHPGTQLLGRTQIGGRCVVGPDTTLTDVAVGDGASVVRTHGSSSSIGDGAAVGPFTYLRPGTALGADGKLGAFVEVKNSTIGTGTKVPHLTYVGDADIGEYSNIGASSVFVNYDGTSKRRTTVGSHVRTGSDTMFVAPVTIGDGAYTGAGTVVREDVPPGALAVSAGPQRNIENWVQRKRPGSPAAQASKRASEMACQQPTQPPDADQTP

The assay concerns the target Bifunctional protein GlmU (Mycobacterium tuberculosis (strain ATCC 25618 / H37Rv)) (UniProt P9WMN3). Description: inhibition of mycobacterial GlmU enzyme – biochemical, glucosamine-1-phosphate acetyltransferase (AID 1376).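 Further: 0% = complete reaction with vehicle and 100% = reaction without substrate.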 The conditions noted are these: M. tuberculosis GlmU acetyltransferase enzyme assay; active compounds read high;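 tested at 30 µM in the primary screen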.
What is called inhibition is the relative decrease from the control value, in per cent. Turning to `NC(=O)c1ccc(/C(N)=N/S(=O)(=O)c2cc(C(F)(F)F)cc(C(F)(F)F)c2)cc1`, the inhibition is 2.05% (inactive). For `CSc1ccc(CNc2nnnn2C)cc1`, the inhibition is -1.37% (inactive). For `O=C(Cc1cc(=O)[nH][nH]1)N/N=C/C=C/c1ccccc1` the value was 3.75% (inactive); for `Cc1ccc(C(=O)Nc2ccc(O)cc2C(=O)O)cc1C`, 1.76% (inactive). For `CC1CCC(NC(=O)c2ccc(/C=C3\Oc4ccccc4N(C)C3=O)cc2)CC1` (stereo not drawn), the inhibition is -2.49% (inactive). For `COc1ccccc1OCCCCN1CCN(C(c2ccccc2)c2ccccc2)CC1` the value was -0.89% (inactive). As to `CC(O)CCC(=O)NNC(=S)Nc1ccccc1` (stereo not drawn), the inhibition was 2.51% (inactive). In the case of `N#Cc1c(N2CCCCC2)nc(N)c2c(N)nc(SCC(=O)O)cc12` it was 13.1% (active). In the case of `O=c1cc(O)c2c(=O)n(-c3ccccc3)c3c(c2o1)CCCCCC3` it was 0.45% (inactive). For `CCOC(=O)c1cc(-c2ccc(/C=C3/C(=O)NC(=O)C(C#N)=C3C)o2)ccc1Cl` the value was -3.05% (inactive); for `O=[N+]([O-])c1cccc(CSc2cccc[n+]2[O-])c1`, 6.55% (inactive); for `Cc1ccc(NC(=O)CN2C(=O)S/C(=C\c3ccc(-c4cccc(C(=O)O)c4C)o3)C2=O)cc1C`, 15.4% (active). As for `COc1nccnc1NS(=O)(=O)c1ccc(NC(=S)NC(=O)/C=C/c2ccc(F)cc2)cc1`, the inhibition was 10.5% (inactive). For `COc1ccc(CCNC(=O)c2ccc3ccccc3n2)cc1OC` the value was 1.59% (inactive); for `Oc1ccc(Cl)cc1/C=N/c1nccs1`, 5.12% (inactive); for `O=c1cc(O)c2c(=O)n(-c3ccccc3)c3ccccc3c2o1`, 0.8% (inactive). For `CCCS(=O)(=O)N1CCC(C(=O)N2CCN(Cc3ccccc3)CC2)CC1` the value was 30.1% (active); for `Oc1ccc(NCc2ccccc2OCc2ccccc2F)cc1`, 1.2% (inactive).

For the compound `O=C(O)C(c1ccccc1)C1(O)CCCC1` (stereo not drawn), the inhibition is 13.3% (active).

Turning to `Cc1ccc(N2C(=O)CSCC2=O)cc1`, the inhibition was -0.48% (inactive). For `O=C(c1ccc([N+](=O)[O-])cc1[N+](=O)[O-])N1CCCC1` the value was 2.34% (inactive); for `O=S(=O)(Nc1ccc2c(c1)oc1ccccc12)N1CCCC1`, 5.63% (inactive); for `COCCCNc1ncnc2nc[nH]c12`, -2.31% (inactive).

As for `Cc1cc(C)nc(NN=C2CCCC2)n1`, the inhibition is -4.71% (inactive). In the case of `CCOc1ccc(/C=N/Nc2nc(=O)[nH]nc2C)cc1OC` it was 2.62% (inactive); in that of `O=S1(=O)CCC(N=Cc2cc(Br)ccc2O)C1` (stereo not drawn), -0.36% (inactive).

Consider `O=C(Nc1ccc(Cl)cc1)c1ccc2nsnc2c1`, for which the inhibition is 4.02% (inactive). As for `CCC1=C(OC(=O)N(CC)CC)N2C(=O)OC(=NCC3CC3)[C@]2(C)[C@H]2C1=CC[C@H]1C(=O)N(CC)C(=O)[C@H]12`, the inhibition was 1.38% (inactive). For `O=S(=O)(Nn1c(O)c(C=C2N=c3ccccc3=N2)sc1=S)c1ccccc1` the value was 7.14% (inactive); for `CCC(=O)Nc1cccc(C2=NOC3(C2)C[C@@H](C(N)=O)N(C(=O)C(c2ccccc2)c2ccccc2)C3)c1` (stereo partly drawn), 7.01% (inactive); for `O=C1NC(=O)N(Cc2ccccc2Cl)C(=O)/C1=C/c1cccs1`, 1.69% (inactive).

On to `CC(=O)Nc1ccc(Nc2nc(C)c([N+](=O)[O-])c(Nc3ccccc3)n2)cc1`, for which the inhibition is 5.98% (inactive). For `N=C1/C(=C\c2ccc(-c3cccc(Cl)c3)o2)C(=O)N=C2SC=C(c3ccccc3)N12` the value was -2.27% (inactive); for `Cn1c2ccccc2c2cc(C(=O)N3CCOCC3)sc21`, 5.13% (inactive); for `Cc1oc2c(O)c(O)ccc2c(=O)c1-c1cnn(-c2ccccc2)c1`, 15% (active). Turning to `O=[N+]([O-])c1ccc2c(c1)oc1ccccc12`, the inhibition is 0.45% (inactive). For the compound `Cc1n[nH]c(=O)nc1N/N=C/c1ccc(O)c([N+](=O)[O-])c1`, the inhibition is 5.79% (inactive). Regarding `CCN(CC)c1ccc(C(=O)O)cc1`, the inhibition is -1.49% (inactive). With `CSc1ccc(C(=O)C2CCCN(Cc3cnc(SC)nc3)C2)cc1` (stereo not drawn), the inhibition was -1.56% (inactive). In the case of `CCC(=O)NCc1c(Cl)cccc1-n1cccc1` it was -2.25% (inactive); in that of `COc1ccccc1OCC(O)Cn1c(Br)nc2c1c(=O)[nH]c(=O)n2C` (stereo not drawn), 13.5% (active).

Consider `Fc1ccc(OCc2nn3c(Cn4nnc5ccccc54)nnc3s2)cc1`, for which the inhibition was 3.23% (inactive). In the case of `O=C(Cc1c(O)c2ccccc2[nH]c1=O)N(Cc1ccccc1)Cc1ccccc1` it was 35% (active); in that of `CCP(=O)(c1ccccc1)C(C)(C)O` (stereo not drawn), 4.81% (inactive); in that of `CC1=CC(=Nc2c(C)n(C)n(-c3ccccc3)c2=O)C=C(C)C1=O`, -6.33% (inactive). Regarding `COc1cc(CNn2cn[nH]c2=S)cc(Cl)c1OCc1ccccc1`, the inhibition was -2.33% (inactive). In the case of `O=C(COC(=O)/C=C/c1ccccc1[N+](=O)[O-])NC1CCS(=O)(=O)C1` (stereo not drawn) it was 6.21% (inactive). Turning to `N#Cc1cccc(C#N)c1N1CCC(C#N)CC1`, the inhibition is -4.3% (inactive).

With `COC(=O)CCC(=O)NC(=S)Nc1ccccc1F`, the inhibition was -2.07% (inactive). In the case of `O=C(Nc1cccc([N+](=O)[O-])c1)c1ccccc1` it was -2.61% (inactive); in that of `O=C(Nc1c(F)c(F)c(F)c(F)c1F)C1CCCCC1`, -1.91% (inactive); in that of `Cc1ccc(N2C(=O)CS/C2=C(\C(Cl)=C(Cl)Cl)[N+](=O)[O-])cc1`, 12.9% (active). For the compound `C#CC[N+](C)(C)CCCCCCCCCC`, the inhibition is -5.84% (inactive). For `O=C(NC12CC3CC(CC(C3)C1)C2)c1cncc(O)c1` the value was 14.9% (active). In the case of `O=C(NC1CC1)C1=C[C@@H](c2ccc(C(F)(F)F)cc2)C[C@@H](OCCCCO)O1` it was 0.57% (inactive); in that of `CC(=O)NC(CCS(C)(=O)=O)C(=O)Nc1ccc(Oc2ccccc2)cc1` (stereo not drawn), -3.46% (inactive); in that of `Cc1ccc(N2C(=O)c3ccccc3C2C(=O)c2ccc(O)cc2O)cc1` (stereo not drawn), 13.2% (active). In the case of `O=C1/C(=C\c2ccco2)SC(=S)N1c1ccccc1` it was 8% (inactive); in that of `O=C(O)COc1ccc(NC(=O)c2cccs2)cc1`, -5.47% (inactive); in that of `O=C(O)c1cccc(-n2cccc2/C=C2\NC(=O)N(Cc3ccc(F)cc3)C2=O)c1`, 13.9% (active). Turning to `COc1ccc(OCc2nnc(SCC(=O)NNC(=O)c3ccc(C)cc3)n2C)cc1`, the inhibition was 0.34% (inactive). With `COC(=O)c1oc2c(c1C)C1(CCC2)SCCS1`, the inhibition is -1.66% (inactive). In the case of `CN1CCN(C(=O)C2=C[C@@H](C3CCCCC3)C[C@@H](OCc3ccc(CO)cc3)O2)CC1` it was 0.67% (inactive); in that of `S=c1[nH]nc(COc2ccccc2)n1/N=C/c1ccco1`, 3.61% (inactive); in that of `COC(=O)c1ccc(/C=N/N2CCN(Cc3ccc(C)cc3C)CC2)cc1`, 0.99% (inactive).

For the compound `O=C1N=c2ccc(Br)cc2=C1c1sc(=S)n(NS(=O)(=O)c2ccccc2)c1O`, the inhibition was 13.8% (active). For `Cc1cc2c(o1)CC(C)(C)CC2=O` the value was 1.91% (inactive). On to `O=C(O)c1cccc(S(=O)(=O)N2CCN(C(c3ccccc3)c3ccccc3)CC2)c1`, for which the inhibition is -1.93% (inactive).

On to `COc1cc(/C=N/NC(=O)c2cccnc2)ccc1OS(=O)(=O)c1cc(C)ccc1C`, for which the inhibition is -3.66% (inactive). In the case of `COC(=O)c1ccccc1NC(=O)CCS(=O)(=O)c1ccc(Br)s1` it was 6.53% (inactive); in that of `COC(=O)CSc1nc(N)c(C#N)c(-c2ccco2)c1C#N`, 21.7% (active); in that of `O=[N+]([O-])c1cc(CN(CCO)CCO)ccc1O`, 1.38% (inactive).

In the case of `COc1ccc(/C=N/NC(=O)c2ccccc2O)cc1Cn1cc([N+](=O)[O-])cn1`, the inhibition was -1.22% (inactive). In the case of `O=C(/C=C/c1ccc(O)c(O)c1)OCCc1ccccc1`, the inhibition is -2.12% (inactive). In the case of `CCn1c(SCC(=O)N/N=C/C=C/c2ccco2)nc2ccccc21` it was -1.16% (inactive). `COc1ccc(/C=N/NC(=O)c2ccc(Cl)c(S(N)(=O)=O)c2)cc1OCC(N)=O`: the inhibition was 2.57% (inactive). Take `Cc1cc(N2CCOCC2)ccc1/C=C1/SC(=O)NC1=O`: the inhibition was -0.05% (inactive).

Consider `CC(C)Oc1ccc(C(=O)Nc2ccc(N3CCCC3)cc2)cc1`, for which the inhibition was 2.23% (inactive).

With `CC1=NN(c2ccc(C(=O)OC(C)C)cc2)C(=O)/C1=C\C=C\c1ccco1`, the inhibition was 1.04% (inactive). For the compound `CCN1CCN(c2cc3c(nn2)Oc2ccccc2N3C)CC1`, the inhibition was 0.59% (inactive). Turning to `COc1ccc(O)c(/C=N/Nc2nc3ccccc3[nH]2)c1`, the inhibition was 1.12% (inactive). In the case of `COC(=O)Cc1c(O)ccn(Cc2ccc3c(c2)OCO3)c1=O` it was -0.24% (inactive); in that of `Cc1cccc(-c2nc3c(c(SCC(=O)N(C)C)n2)CCCC3)c1`, -3.93% (inactive). For `CCc1nc(N2CCN(S(C)(=O)=O)CC2)c2c3c(sc2n1)CCCC3` the value was -2.08% (inactive); for `CN1C(=O)/C(=C/c2coc3ccc(O)cc3c2=O)SC1=S`, 2.74% (inactive); for `Cc1ccccc1C(=O)NNC(=O)CSc1nnc(-c2ccncc2)n1-c1ccccc1`, -3.22% (inactive). In the case of `Nc1ncc(N=Nc2cc(C(=O)O)ccc2Cl)s1` it was 13.8% (active); in that of `Cc1ccc(NC(=S)N2CCCCC2CO)cc1C` (stereo not drawn), -3.71% (inactive).

Take `CCn1c2ccccc2c2cc(NC(=O)CSc3nnc(-c4cccc(OC)c4)n3N)ccc21`: the inhibition is 14.2% (active).

For `O=C(COC(=O)c1ccc(Cl)c([N+](=O)[O-])c1)Nc1ccccc1OC(F)F`, the inhibition was 0.84% (inactive). For `CCN(CC)S(=O)(=O)c1ccc(OC)c(NC(=O)c2ccc([N+](=O)[O-])cc2)c1` the value was -2.82% (inactive); for `O=C(O)c1ccc(Oc2c(C(F)(F)F)oc3cc(O)ccc3c2=O)cc1`, -3.31% (inactive); for `CCOC(=O)c1nnn(-c2nc(OC)nc(N3CCCCC3)n2)c1-c1ccccc1`, 1.53% (inactive).
